Compound activity from PubChem.
GLS inh – qHTS for Inhibitors of Glutaminase (GLS); Potency, µM (doses to about 45.5 µM), for inactives: at the top dose activity change, negative = inhibition, actives largely listed as inhibitors; GLS enzymatic activity, qHTS titration; AID 624170, 2012; Glutaminase kidney isoform, mitochondrial (Homo sapiens), O94925; 0.21% of 410,000 active; also: potency is read from the fitted curve at half-maximal effect; % is scaled to controls: 0 for no effect and ±100 for the full control effect
Target sequence (O94925 whole entry, looked up, canonical isoform): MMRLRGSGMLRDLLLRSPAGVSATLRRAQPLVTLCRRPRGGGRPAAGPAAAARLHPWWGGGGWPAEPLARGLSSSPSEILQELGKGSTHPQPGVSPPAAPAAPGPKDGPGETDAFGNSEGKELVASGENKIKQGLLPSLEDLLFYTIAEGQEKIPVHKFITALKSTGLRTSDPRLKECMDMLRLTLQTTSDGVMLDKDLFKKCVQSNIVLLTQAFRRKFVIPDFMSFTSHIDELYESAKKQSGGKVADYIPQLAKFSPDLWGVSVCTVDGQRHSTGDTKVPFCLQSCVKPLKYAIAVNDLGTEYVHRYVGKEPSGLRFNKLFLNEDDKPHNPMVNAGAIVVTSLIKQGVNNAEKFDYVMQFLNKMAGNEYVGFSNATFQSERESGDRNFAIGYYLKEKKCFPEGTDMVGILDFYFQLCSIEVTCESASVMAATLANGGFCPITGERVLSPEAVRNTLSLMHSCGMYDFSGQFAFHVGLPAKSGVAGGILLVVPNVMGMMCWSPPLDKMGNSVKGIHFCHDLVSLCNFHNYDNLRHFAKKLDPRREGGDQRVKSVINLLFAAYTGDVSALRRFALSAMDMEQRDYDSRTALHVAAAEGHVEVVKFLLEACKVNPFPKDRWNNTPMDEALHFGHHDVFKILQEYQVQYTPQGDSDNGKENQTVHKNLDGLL
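Read-out is an Amplex red fluorescence increase coupled through glutamate oxidase and HRP, measured before and after 30 min room-temperature incubation. hKGA is in 45 mM KH2PO4 (pH 8.2) with 0.02% Tween-20; glutamine added as 1mM solution.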
Glioma ERSR ind – qHTS for Inducers of the Endoplasmic Reticulum Stress Response (ERSR) in Human Glioma: qHTS; U87-MG GRP78 promoter luciferase reporter, 16 h; Potency, µM, inactives show at the highest dose activation, usual class: activators; 0.02% of 420,000 active; AID 602332, 2012; also: potency is read from the fitted curve at half-maximal effect; series mostly up to about 76 µM; % of control where 0% means no effect; nearly all actives have a fitted effect of over 35% in size
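Stably transfected U87-MG glioma cells carrying a GRP78-based luciferase sensor; 16 h compound incubation. Luminescence end-point read 10 min after Bright-Glo addition at room temperature.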
pAkt inh – HTS Assay for Inhibitors of Akt Phophorylation: Primary Screen; activity change, % for hits at 50 µM; 0.32% of 360,000 active; Neuro2A IGF-stimulated pAkt S473 HTRF, 20 min; hits give low values; AID 651550, 2012; in the data active = activity change below about -80%; inconclusive = mostly about -51% to -80%; also: % is scaled to controls: 0 for no effect and ±100 for the full control effect
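Neuro2A cells (4,500/well, DMEM with 0.5% FBS) were treated with compound at a single 50 µM final concentration, stimulated with 6 nM IGF for 20 min at 37 °C, and lysed. Phospho-Akt Ser473 was read by HTRF as 665/615 ratio ×10^4.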
MmCpn inh – Inhibitors of TCP-1 ring complex (TRiC) of Methanococcus maripaludis (MmCpn): qHTS | Chaperonin Mm-Cpn (Methanococcus maripaludis) | purified Mm-Cpn ATPase, ADP Transcreener TR-FRET | Potency, µM (highest dose often 76.9 µM), for inactives: top-dose activity, negative = inhibition, usual class: inhibitors | 0.031% of 330,000 active | AID 504842, 2011; also: potency is read from the fitted curve at half-maximal effect; % is scaled to controls: 0 for no effect and ±100 for the full control effect; nearly all actives have a fitted effect of over 80% in size
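ATPase turnover read by TR-FRET ADP competition (Eu cryptate antibody/ADP-d2, 665/590 nm): 10uM ATP final, 25nM Mm-CPN final, 30 min 37degC after 10-min compound preincubation, pH 7.4 Tris/KCl/MgCl2/DTT buffer.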
IDH1 R132H inh – qHTS for Inhibitors of mutant isocitrate dehydrogenase 1 (IDH1): qHTS. Isocitrate dehydrogenase [NADP] cytoplasmic (Homo sapiens), O75874. IDH1-R132H enzyme, NADPH consumption, diaphorase/resazurin fluorescence. Potency, µM (highest dose often 76.6 µM), for inactives: at the highest dose activity change, negative = inhibition, actives largely listed as inhibitors. 0.093% of 390,000 active. AID 602179, 2012; also: potency is read from the fitted curve at half-maximal effect; % is scaled to controls: 0 for no effect and ±100 for the full control effect; nearly all actives have a fitted effect of over 65% in size
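IDH1-R132H (0.5 ug/mL dispensed) in pH 7.5 Tris buffer was preincubated 30 min with compound, then given a substrate mix of 0.016 mM NADPH and 2 mM alpha-KG for 80 min at room temperature; remaining NADPH was read by diaphorase/resazurin fluorescence.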
CCT modulator – High-Throughput Screening for Modulators of Cytosolic Chaperonin Activity | purified chaperonin ATPase assay, HTRF ADP detection, 30 min | activity change, % (concentration not given with the values), hits read low | 0.3% of 360,000 active | AID 651819, 2012; in the data active = activity change below about -30%; also: % is scaled to controls: 0 for no effect and ±100 for the full control effect
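We incubate TRiC, 40 or 20 nM final, with library compounds at 76 uM and 10 uM ATP for 30 min at 37 °C. ADP formed is detected with Transcreener HTRF reagents after 30 min at room temperature.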
IDH1 autofl – qHTS for Inhibitors of mutant isocitrate dehydrogenase 1 (IDH1): Cherrypicks Autofluorescence Interference. shares compounds with IDH1 R132H inh. Resorufin detection reagent fluorescence interference, cell-free. inhibition of signal, % at 51.2 µM. 750 tested, under 10 active;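 also: 0% = wells with normal resorufin and full inhibition = wells lacking resorufin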
WT IDH1 inh – qHTS for Inhibitors of mutant isocitrate dehydrogenase 1 (IDH1): Cherrypicks in WT IDH1; 9% of 750 active; WT IDH1 enzyme, NADPH diaphorase/resazurin fluorescence; shares compounds with IDH1 R132H inh; Potency, µM (doses to about 115 µM), for the others: at the top dose activity change, negative = inhibition, most hits filed as inhibitors;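 also: potency is read from the fitted curve at half-maximal effect; 0% = full WT IDH1 enzyme control and full inhibition = no enzyme wells; nearly all actives have a fitted effect of over 55% in size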
IDH1 R132H conf – qHTS for Inhibitors of mutant isocitrate dehydrogenase 1 (IDH1): Confirmation of Cherrypicks. shares compounds with IDH1 R132H inh. IDH1 R132H enzyme, NADPH diaphorase/resazurin fluorescence. Potency, µM (top dose mostly 76.6 µM), for the others: at the top dose activity change, negative = inhibition, hits mostly inhibitors. 83% of 750 active. AID 624002, 2012; also: potency is read from the fitted curve at half-maximal effect; nearly all actives have a fitted effect of over 50% in size
An asterisk follows results filed as active; i = inactive; ? = inconclusive; . = no result given. Shown are actives, neighbours in structure and some others; about 0.85% of the full set was active somewhere. Unless noted, calls follow the shape of the dose curve; as a rule, active = well fitted curve in the direction sought with a large enough effect; inconclusive = small, poorly fitted or top-dose-only effect, or another doubt; inactive = no such curve, though single readings can be large; an effect the other way counts as inactive or inconclusive.

SMILES	GLS inh	Glioma ERSR ind	pAkt inh	MmCpn inh	IDH1 R132H inh	CCT modulator	IDH1 autofl	WT IDH1 inh	IDH1 R132H conf
CCOc1ccc(NC(=O)CCC(=O)NNC(=O)COc2ccc(C)cc2)cc1	5%	-1%	i	1%	13%	1	.	.	.
Cc1ccccc1NCC(=O)N=Nc1c(O)[nH]c2ccc([N+](=O)[O-])cc12	3%	-3%	i	3%	4%	-1	.	.	.
O=C1CCSC2(C(=O)N(Cc3ccc(F)cc3)c3ccccc32)N1c1cccc(F)c1 (configuration not stated)	2%	19%	.	.	28µM*	.	-1	-17%	?
CSc1ccc(C(=O)N2CCc3c(cnc(C)c3CNC(=O)c3cncs3)C2)cc1	.	-4%	.	.	.	.	.	.	.
CCCCNS(=O)(=O)c1ccc(OC)c(Cl)c1Cl	.	-2%	.	-1%	4%	1	.	.	.
Cc1ccc(N2C(=O)c3n[nH]c(C)c3C2c2ccc(Cl)cc2)cc1 (configuration not stated)	9%	2%	.	.	?	.	-3	-3%	45µM*
CCN(CC)CCN(C)C(=O)c1ccc(-c2ccccc2)nc1N(C)C	.	-4%	.	.	.	.	.	.	.
CC(C)OC(=O)c1ccc(N2C(=O)C3CC=CCC3C2=O)cc1 (configuration not stated)	-9%	-3%	i	-3%	6%	0	.	.	.
CC1CCc2c(sc3nc(C(C)(C)C)nc(N4CCN(C(=O)CCl)CC4)c23)C1 (configuration not stated)	6%	-15%	i	2%	41µM*	-1	-4	45µM*	3.2µM*
COc1cccc(C2c3c(-c4ccccc4O)n[nH]c3C(=O)N2CCc2ccc(OC)c(OC)c2)c1 (configuration not stated)	13%	-4%	.	.	?	.	-1	10%	25µM*
CC(=O)c1ccc(F)c(-c2cc(C)cc3c2OC(CNC(=O)c2cnc4ccccn4c2=O)C3)c1 (configuration not stated)	.	0%	.	.	.	.	.	.	.
C[C@H]1CN([C@@H](C)CO)C(=O)c2cccc(NC(=O)Nc3ccc(C(F)(F)F)cc3)c2O[C@@H]1CN(C)S(=O)(=O)c1ccccc1	2%	-2%	i	2%	?	2	2	-14%	?
Cc1ccsc1C1Nc2ccc3ncccc3c2C2=C1C(=O)CC(C)(C)C2 (configuration not stated)	-1%	2%	i	0%	?	-4	-19	?	2.8µM*
COc1cc(S(=O)(=O)N2CCN(C)CC2)ccc1Cl	6%	-3%	i	1%	6%	-1	.	.	.
COc1ccc(-c2nn(-c3ccccc3)cc2/C=C2/SC(=S)N(CCC(=O)O)C2=O)c(C)c1	?	-2%	i	-1%	46µM*	-1	2	?	35µM*
CCN1CCCC1CNCc1cc2ccc(SC)cc2nc1-c1cc(OC)ccc1OC (configuration not stated)	.	0%	.	.	.	.	.	.	.
O=C(NCC1COc2ccccc2O1)c1c[nH]c2ccc(S(=O)(=O)N3CCOCC3)cc2c1=O (configuration not stated)	0%	-7%	i	2%	?	0	-13	-21%	1%
O=C(c1cccnc1)C1CCCN(Cc2ccc3c(c2)CN(C(=O)c2cn4ccccc4n2)CCO3)C1 (configuration not stated)	.	-6%	.	.	.	.	.	.	.
O=C(C=P(c1ccccc1)(c1ccccc1)c1ccccc1)c1ccccc1-c1ccccc1C(=O)C=P(c1ccccc1)(c1ccccc1)c1ccccc1	-2%	10%	i	.	23µM*	1	2	?	3.2µM*
CSC1=C(C#N)C(c2ccccc2C)C(C#N)=C(N)N1 (configuration not stated)	3%	-2%	i	0%	?	-2	6	116%	45µM*
Cc1ccc(-c2ccnc(-n3ncc(C(=O)N(C)CC4CCCN(C)C4)c3C)n2)o1 (configuration not stated)	.	0%	.	.	.	.	.	.	.
N#C/C(=C(/O)COC(=O)CSc1ccc(Cl)cc1)c1nc2ccccc2[nH]1	5%	0%	i	-4%	-3%	-2	.	.	.
Cc1ccc(Nc2ncnc3sc(C)c(C)c23)cc1	8%	3%	i	0%	10%	-1	.	.	.
O=C1c2[nH]nc(-c3ccc(F)cc3)c2C(c2ccccc2F)N1c1ccccc1 (configuration not stated)	-9%	-10%	.	.	?	.	1	1%	?
Cc1cccc(-c2cnc(C)nc2C2CCCN(C(=O)c3cccc(Cn4cccn4)c3)C2)c1 (configuration not stated)	.	0%	.	.	.	.	.	.	.
CN(C(=O)CSc1nc(-c2ccc(C(C)(C)C)cc2)c(C#N)c(=O)[nH]1)C1CCCCC1	-4%	-3%	i	-3%	?	-4	0	?	45µM*
CC(C)(C)c1ccc(C2NC(=O)c3n[nH]c(-c4cccs4)c32)cc1 (configuration not stated)	1%	-5%	.	.	?	.	0	0%	40µM*
O=C(CO)NCCCOc1cccc(CN2CCCCC2)c1	-2%	-3%	.	.	.	.	.	.	.
